# Screening data as filed in PubChem BioAssay.
# TIM10 inh – TIM10 yeast growth inhibition | inhibition, % at 10 µM | 330,000 tested, 1.4% active | S. cerevisiae TIM10 strain growth, BacTiter-Glo luminescence, 24 h | AID 463195;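 active means inhibition of 40% or more at the single tested concentration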;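 further: wild-type TIM10 isogenic control strain grown at permissive 25 °C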
# NALP3 yeast inh – NALP3 inhibition in yeast. 330,000 tested, 0.39% active. inhibition, % at 10 µM. Yeast reconstituted NLRP3/ASC/caspase-1, beta-gal luminescence, 24 h;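 active means inhibition of 50% or more; inactive means inhibition below 50%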;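 further: plate controls were induced DMSO wells for no effect and uninduced yeast grown without galactose for full effect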
# tim23-1 inh – growth inhibitors of tim23-1 mutant yeast. S. cerevisiae tim23-1 growth, BacTiter-Glo luminescence, 24 h. inhibition, % at 20 µM. 330,000 tested, 1.3% active. AID 463212;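 active means growth inhibition of the mutant yeast at or above 50%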;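 further: temperature-sensitive mutant grown at 25 °C; plate controls were DMSO-treated mutant yeast for no effect and medium wells lacking yeast for full effect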
# SKKanGAS inh – blocks kanamycin growth of S. pyogenes SKKanGAS strain; inhibition, % at 7.5 µM; BacTiter-Glo, 6 h; 300,000 tested, 1.3% active; AID 1662;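 active means mean replicate score, as percent of positive control median, at least 50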;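 further: strain carries kanamycin resistance gene driven by streptokinase promoter and grows in 40 µg/ml kanamycin; loss of luminescence reflects streptokinase promoter inhibition or plain growth inhibition; 0% = median of DMSO wells and 100% = positive control at its reference dose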
# PfHsp90 yeast 2 – reduces growth (ATP signal) of yeast expressing P. falciparum Hsp90. S. cerevisiae expressing PfHsp90, BacTiter-Glo ATP, 48 h; yeast lacking PDR1 and PDR3 efflux regulators. inhibition, % at 9.4 µM. 310,000 tested, 0.32% active;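 active means every replicate shows inhibition above about 80%, whatever the replicate mean, limit read from the data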;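 further: 0% = DMSO neutral controls and 100% = 20 µM radicicol positive controls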
# tim10-1 inh – growth inhibitors of tim10-1 mutant yeast; 330,000 tested, 2.2% active; inhibition, % at 20 µM; S. cerevisiae tim10-1 ts strain growth, BacTiter-Glo, 24 h; AID 463190;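 active means inhibition of at least 40%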;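 further: mutant grown at 25 °C; 0% = DMSO wells with yeast and 100% = wells holding no yeast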
# tim10-1 conf – tim10-1 yeast growth inhibition, confirmed | shares compounds with tim10-1 inh | S. cerevisiae tim10-1 ts strain growth, BacTiter-Glo, 24 h | AID 463213 | inhibition, % at 20 µM | 7,400 tested, 56% active;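 active means inhibition of yeast growth at or above a set limit in either of two repeat tests at 20 µM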;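 further: tim10-1 mutant grown at permissive 25 °C to find synthetic lethal compounds; 0% = DMSO yeast wells and 100% = medium wells without yeast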
# Active calls of the source: *; ? = inconclusive; / = no result shown. Shown are actives, neighbours in structure and some others; about 4.6% of the full set was active somewhere.
SMILES,TIM10 inh,NALP3 yeast inh,tim23-1 inh,SKKanGAS inh,PfHsp90 yeast 2,tim10-1 inh,tim10-1 conf
Cc1ccnc(Sc2ccc([N+](=O)[O-])cc2[N+](=O)[O-])n1,26,16,40,-1,7,59*,53*
COc1ccc(S(=O)(=O)Cc2ccc(C(=O)NC3CCC(C)CC3)o2)cc1 (configuration not stated),12,4,23,-1,-4,40*,6
COc1ccc(-c2cc(C(=O)N3CCOCC3)c3cc(C)ccc3n2)cc1,17,18,32,1,66,34,/
COC(=O)[C@]1(C)N[C@H](CN(C)C(=O)c2ccc(F)cc2)[C@@H]2C(=O)N(Cc3ccccc3)C(=O)[C@@H]21,4,8,-12,/,10,-8,/
CS(=O)(=O)c1ccccc1-c1nc(-c2ccc(C(F)(F)F)cc2)no1,28,20,44,-15,4,40*,20
Cc1cc(NC(=O)c2ccccc2F)n(-c2nc3ccccc3[nH]2)n1,23,25,13,?,-11,30,/
O=C(NC1CC1)c1ccc2c(Cl)c3c(nc2c1)CCCC3,36,-2,44,-9,/,26,/
C=CCNC(=S)NNc1nc2c(c(=O)[nH]1)C1(CCCC1)Cc1ccccc1-2,34,-17,37,-17,2,48*,38*
COc1ccc(-c2cc(C)no2)cc1S(=O)(=O)N(C)c1ccc(C)cc1,-22,19,37,11,-8,45*,-32
Cc1ccc(-c2nc(-c3ccccn3)no2)cc1,17,32,39,59*,55,43*,17
COC(=O)c1cc(S(=O)(=O)N2CCCCCC2)cn1C,1,21,10,1,5,14,/
Cc1cccc(NC(=S)N/C(=N/S(=O)(=O)c2ccccc2)c2ccccc2)c1,26,17,20,6,3,42*,14
CCN(CC)S(=O)(=O)c1ccc(/C=C/C(=O)OCC(=O)N(C)C)cc1,-6,5,12,/,/,22,/
S=c1[nH]c2cc(-c3ccccc3)ccc2o1,31,15,48,27,-79,43*,28
Cc1ccc2cccc(NC(=S)NC(=O)c3ccnn3C)c2n1,39,26,39,0,-39,43*,29
O=C(O)Cn1c(O)c(C2=c3ccccc3=NC2=O)sc1=O,-12,10,6,0,-18,12,/
Cc1ccc(S(=O)(=O)n2cccc2C)cc1,31,-25,17,-12,/,7,/
C=C1CCC[C@]2(C)C[C@H]3OC(=O)C(CNC(C)CC)[C@H]3CC12 (some centres not stated),30,1,31,0,10,43*,37*
COc1ccc2oc(C(=O)NC(C)c3ccccn3)c(C)c2c1 (configuration not stated),9,20,30,/,/,2,/
N/C(=N\OC(=O)c1ccccc1Cl)c1cccnc1,13,11,15,-6,-11,10,/
COc1cc(/C=C2\C(=N)N3N=C(S(=O)(=O)CC(C)C)SC3=NC2=O)ccc1OC(=O)c1ccco1,14,1,19,34,/,41*,5
O=C(NNC(=S)NC(=O)c1ccccc1[N+](=O)[O-])c1ccc(Cl)cc1Cl,18,32,4,48,-21,19,/
COC(CN(C(=O)CCl)C(C(=O)NC1CCCCC1)c1ccccc1C)OC (configuration not stated),39,10,36,6,-10,43*,32*
CCOc1cccc(-c2cc(-c3n[nH]c(=S)n3CC)c3ccccc3n2)c1,30,33,43,13,-2,53*,26
CCCCC(O)(CCCC)C(=O)NN(C(=O)OC)c1ccc(C)cc1,20,16,27,-17,-10,19,/
SMILES,TIM10 inh,NALP3 yeast inh,tim23-1 inh,SKKanGAS inh,PfHsp90 yeast 2,tim10-1 inh,tim10-1 conf
CCc1cccc(NC(=O)CS(=O)Cc2nc(-c3ccc(C)cc3)oc2C)c1 (configuration not stated),26,12,31,6,-21,47*,35*
CCOC(=O)Cn1c(COc2ccccc2OC)[n+](C)c2ccccc21,10,22,8,-3,/,-6,/
O=C(Oc1ccc(Br)cc1C(=S)N1CCCCC1)c1cc([N+](=O)[O-])cc([N+](=O)[O-])c1,36,13,46,8,-6,51*,31
O=C(Nc1nc2ccccc2[nH]1)c1ccccc1F,33,26,50,80*,75,46*,30
CC(C(=O)NCc1ccco1)n1cc([N+](=O)[O-])cn1 (configuration not stated),-9,13,8,-4,-19,20,/
COCC1CCN(C(=O)c2cc(COc3ccc4c(c3)CCCC4)on2)C1 (configuration not stated),12,29,24,-10,-19,40*,20
CNc1sc(C(=O)c2ccccc2F)c(N)c1-c1nc2ccccc2s1,35,28,24,39,/,46*,35*
Cc1c(NC(=O)C(C)OC(=O)CCOc2ccccc2)c(=O)n(-c2ccccc2)n1C (configuration not stated),19,19,12,-4,-8,5,/
CC(C)(C)n1nnnc1C(c1ccc(Cl)cc1)N1CCCc2ccccc21 (configuration not stated),28,10,45,12,/,37,/
Cc1cc(=O)c(C(=O)O)cn1Nc1ccc(F)cc1,3,-10,10,27,10,12,/
CCOC(=O)C(C(C)C)C(N)Cc1ccc(F)cc1 (configuration not stated),0,0,18,8,-12,7,/
COc1ccc(CC(=O)O/N=C(\N)Cc2cccc3ccccc23)cc1OC,29,-12,34,-4,-70,58*,48*
CC1OC(Oc2c(-c3cc(O)c(O)c(O)c3)oc3cc(O)cc(O)c3c2=O)C(O)C(O)C1O (configuration not stated),3,10,9,0,12,4,/
CC1CCc2[nH]c3ccc(C(=O)O)cc3c2C1 (configuration not stated),2,15,5,11,22,8,/
CCOc1cc(C(=O)OCC(=O)NCc2ccco2)cc(OCC)c1OCC,10,-8,16,-3,24,22,/
O=C(NCCC1=CCCCC1)C1CCCN(c2nc3ccccc3o2)C1 (configuration not stated),14,19,35,2,19,49*,35*
CCCc1ccc2oc(C(=O)N(Cc3nccn3C)C(C)C)c(C)c2c1,19,23,29,-10,9,43*,-17
COc1ccc(-c2oc3ncnc(NCCCN4CCOCC4)c3c2-c2ccc(OC)cc2)cc1,29,-1,48,21,28,41*,23
CCCS(=O)(=O)Nc1cccc(-c2nc3cccnc3s2)c1,4,4,23,-14,-38,20,/
COc1ccc(OC)c(C(C(=O)NC2CCCCC2)N(C(=O)c2ccccn2)c2cccnc2)c1 (configuration not stated),-6,9,5,0,-83,-8,/
